Test results published in PubChem BioAssay (NCATS).
Where “and” joins values, the source holds several entries; their conditions need not be identical. Equal entries are not always repeated. Results filed as inconclusive are left out. A number with no mark means an inactive call. Calls of active or inactive are those of the source. Calls come from the whole dose curve; as a rule, active = well fitted inhibition curve with a large enough effect; inconclusive = small, poorly fitted or top-dose-only effect; inactive = flat fitted curve, though single readings scatter.

These molecules were tested on NIH3T3 (assay: Cytotoxic Profiling of Annotated Libraries Using Quantitative High-Throughput Screening (AID 1296008)). Conditions: Five cell lines viability, CellTiter-Glo ATP luminescence, 48-72 h; max response: active compounds read low.
Method in brief: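 Cytotoxicity was measured as CellTiter-Glo ATP luminescence, read after 10 min at room temperature. Compound treatment of the cells lasted 48 or 72 hr at 37 degrees Celsius in a qHTS format.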
% is set by controls: 0 for no effect and ±100 for the full control effect; potency is the fitted concentration of half-maximal effect.
Note: nearly all actives have a fitted effect of over 60% in size.

**Q.** For `CCN1CCN(CC(=O)Nc2ccc(-c3cccc4c(=O)cc(N5CCOCC5)oc34)c3sc4ccccc4c23)CC1`, which Potency is on record?
**A.** 1.05 µM (active)

**Q.** With `Nc1cccc(-c2cc3c(Oc4cccc(O)c4)ncnc3[nH]2)c1` as the molecule, how does the Potency read?
**A.** 3.72 µM (active) and 4.61 µM (active)

**Q.** How did the Potency turn out when `COc1cc(C(=O)N2CCC(N3CCN(C)CC3)CC2)ccc1Nc1ncc2c(n1)N(C)c1ccccc1C(=O)N2C` was run?
**A.** 13 µM (active)

**Q.** For `COC(=O)C[C@](O)(CCCC(C)(C)O)C(=O)O[C@@H]1C(OC)=C[C@]23CCCN2CCc2cc4c(cc2[C@H]13)OCO4`, which max response is on record?
**A.** 2.2%

**Q.** For `CC(C)C[C@H](NC(=O)CNC(=O)c1cc(Cl)ccc1Cl)B(O)O`, which Potency is on record?
**A.** 0.662 µM (active)

**Q.** How did the max response turn out when `NC(=O)c1cccc2cn(-c3ccc([C@@H]4CCCNC4)cc3)nc12` was run?
**A.** -38.6% and -0.532%

**Q.** For `C[C@@]12O[C@@H](C[C@]1(O)CO)n1c3ccccc3c3c4c(c5c6ccccc6n2c5c31)CNC4=O`, which Potency is on record?
**A.** 1.87 µM (active)

**Q.** For `Cc1cnc(Nc2ccc(F)cc2Cl)nc1-c1c[nH]c(C(=O)N[C@H](CO)c2cccc(Cl)c2)c1`, which Potency is on record?
**A.** 10.5 µM (active)

**Q.** `O=C(Nc1ncc(-c2cc(C(F)F)nn2-c2c(Cl)cccc2Cl)s1)C1CC1` was tested. Which Potency did it give?
**A.** 1.18 µM (active) and 1.46 µM (active)

**Q.** How did the Potency turn out when `COc1cc(C)c(Sc2cnc(NC(=O)c3ccc(CNC(C)C(C)C)cc3)s2)cc1C(=O)N1CCN(C(C)=O)CC1` (stereo unspecified) was run?
**A.** 13.2 µM (active) and 13 µM (active)

**Q.** With `c1cc(-c2cnn3cc(-c4ccc(OCCN5CCCCC5)cc4)cnc23)ccn1` as the molecule, how does the Potency read?
**A.** 0.372 µM (active)

**Q.** How did the Potency turn out when `COc1c(OCCCN2CCOCC2)ccc2c3n(c(=NC(=O)c4cnc(N)nc4)nc12)CCN3` was run?
**A.** 2.88 µM (active) and 59.6 nM (active)

**Q.** Which Potency does the source give for `CCN(CC)CCNC(=O)c1ccc2nc(-c3ccccc3)c(-c3ccc(CN4CCC(n5c(=O)[nH]c6ccccc65)CC4)cc3)nc2c1` here?
**A.** 10.5 µM (active)

**Q.** For `CC(C)=CCCC(C)=CCCC(C)=CCSc1ccccc1C(=O)O`, which Potency is on record?
**A.** 14.8 µM (active)

**Q.** How did the Potency turn out when `N#CCNC(=O)c1ccc(-c2ccnc(Nc3ccc(N4CCOCC4)cc3)n2)cc1` was run?
**A.** 5.26 µM (active) and 4.11 µM (active)

**Q.** How did the Potency turn out when `CC(C)c1cc(-c2n[nH]c(=O)n2-c2ccc3c(ccn3C)c2)c(O)cc1O` was run?
**A.** 105 nM (active) and 116 nM (active)

**Q.** For `O=C(O)c1ccc2c(c1)nc(Nc1cccc(Cl)c1)c1ccncc12`, which outcome is on record?
**A.** inactive

**Q.** `Cc1c(CN2CCN(S(C)(=O)=O)CC2)sc2c(N3CCOCC3)nc(-c3cnc(N)nc3)nc12` was tested. Which Potency did it give?
**A.** 148 nM (active) and 517 nM (active)

**Q.** `Cc1cc(N2CCOCC2)cc2[nH]c(-c3c(NC[C@@H](O)c4cccc(Cl)c4)cc[nH]c3=O)nc12` was tested. Which Potency did it give?
**A.** 7.43 µM (active) and 13 µM (active)

**Q.** Which max response does the source give for `OCc1ccc(-c2ccc(-c3ccc(CO)s3)o2)s1` here?
**A.** -23.8%

**Q.** `Cc1nc2cnc3ccc(C#Cc4cccnc4)cc3c2n1-c1ccc(C(C)(C)C#N)cc1` was tested. Which Potency did it give?
**A.** 0.148 µM (active)

**Q.** For `O=C(NC1CCNCC1)c1[nH]ncc1NC(=O)c1c(Cl)cccc1Cl`, which Potency is on record?
**A.** 13.2 µM (active)

**Q.** For `COc1cccc2c(NCc3ccccc3)nc(-n3c(N)nc4ccccc43)nc12`, which Potency is on record?
**A.** 10.5 µM (active)

**Q.** With `CN(C)CCCN=c1c2ccccc2n(C)c2[nH]c(=O)n(C)c(=O)c12` as the molecule, how does the Potency read?
**A.** 23.5 µM (active)

The molecules below were run on HACAT (assay: qHTS assay to identify novel small-molecules to repurpose for Merkel cell carcinoma treatment (AID 1296009)). Conditions: MCC and control cell lines, CellTiter-Glo viability, 72 h; series mostly up to 44.8 µM; outcome: at the top concentration.
Method in brief: (§1)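 Cell viability measured by CellTiter-Glo following 72 hr compound treatment at 37 degree celsius, with NPC and MIPE libraries tested in 8- and 11-point concentration series.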

**Q.** Which “outcome” value does the source give for `COC(=O)C[C@](O)(CCCC(C)(C)O)C(=O)O[C@@H]1C(OC)=C[C@]23CCCN2CCc2cc4c(cc2[C@H]13)OCO4` here?
**A.** inactive

**Q.** With `CN1CCN(c2cc(C(=O)Nc3ccc4c(c3)-c3c(c(C(N)=O)nn3-c3ccc(F)cc3)CC4)c(Cl)cn2)CC1` as the molecule, how does the “outcome” value read?
**A.** inactive

**Q.** `Cc1ccc(S(=O)(=O)Nc2cc(Cl)ccc2C(=O)Nc2nc(-c3ccccc3)cs2)cc1` was tested. Which “outcome” value did it give?
**A.** inactive

**Q.** Which “outcome” value does the source give for `C[C@@H]1CN(CC(=O)Nc2ccc3c(c2)Cc2cccc(-c4cc(=O)cc(N5CCOCC5)o4)c2S3)C[C@H](C)O1` here?
**A.** inactive

**Q.** For `OCc1ccc(-c2ccc(-c3ccc(CO)s3)o2)s1`, which “outcome” value is on record?
**A.** inactive [at 17.4 µM]

The molecules below were run on MCC-13 in the same assay as above. Conditions: MCC and control cell lines, CellTiter-Glo viability, 72 h; series mostly up to 46 µM; activity change, negative = cytotoxicity: at the top concentration.
Method in brief: as §1

**Q.** `COc1cc(C(=O)N2CCC(N3CCN(C)CC3)CC2)ccc1Nc1ncc2c(n1)N(C)c1ccccc1C(=O)N2C` was tested. Which “activity change, negative = cytotoxicity” value did it give?
**A.** -24.9%

**Q.** Which “activity change, negative = cytotoxicity” value does the source give for `COC(=O)C[C@](O)(CCCC(C)(C)O)C(=O)O[C@@H]1C(OC)=C[C@]23CCCN2CCc2cc4c(cc2[C@H]13)OCO4` here?
**A.** 0.741%

**Q.** With `NC(=O)c1cccc2cn(-c3ccc([C@@H]4CCCNC4)cc3)nc12` as the molecule, how does the “activity change, negative = cytotoxicity” value read?
**A.** -25.3%

**Q.** With `CN1CCN(c2cc(C(=O)Nc3ccc4c(c3)-c3c(c(C(N)=O)nn3-c3ccc(F)cc3)CC4)c(Cl)cn2)CC1` as the molecule, how does the “activity change, negative = cytotoxicity” value read?
**A.** 1.8%

**Q.** How did the “activity change, negative = cytotoxicity” value turn out when `Cc1ccc(S(=O)(=O)Nc2cc(Cl)ccc2C(=O)Nc2nc(-c3ccccc3)cs2)cc1` was run?
**A.** 3.2%

**Q.** Which Potency does the source give for `CN[C@H]1CCc2cc(OC)c(OC)c(OC)c2-c2ccc(OC)c(=O)cc21` here?
**A.** 0.0209 µM (active)

**Q.** Which “activity change, negative = cytotoxicity” value does the source give for `C[C@@H]1CN(CC(=O)Nc2ccc3c(c2)Cc2cccc(-c4cc(=O)cc(N5CCOCC5)o4)c2S3)C[C@H](C)O1` here?
**A.** -2.85%

**Q.** For `c1cc(-c2cnn3cc(-c4ccc(OCCN5CCCCC5)cc4)cnc23)ccn1`, which Potency is on record?
**A.** 16.6 µM (active)

**Q.** With `O=c1[nH]c(=O)n(C2CCCO2)cc1F` (stereo unspecified) as the molecule, how does the “activity change, negative = cytotoxicity” value read?
**A.** 1.56% [at 92.7 µM]

**Q.** How did the “activity change, negative = cytotoxicity” value turn out when `CN1CCC(CNc2ccc3ncc(-c4cccc(OC(F)(F)F)c4)n3n2)CC1` was run?
**A.** -10.5%

**Q.** `CCN(CC)CCNC(=O)c1ccc2nc(-c3ccccc3)c(-c3ccc(CN4CCC(n5c(=O)[nH]c6ccccc65)CC4)cc3)nc2c1` was tested. Which Potency did it give?
**A.** 8.33 µM (active)

**Q.** `CCN(CC)CCCCNc1ncc2cc(-c3cc(OC)cc(OC)c3)c(NC(=O)NC(C)(C)C)nc2n1` was tested. Which “activity change, negative = cytotoxicity” value did it give?
**A.** -0.338%

**Q.** With `Cc1ccc(-c2ncn(-c3ccc(Nc4nccc(-c5cccc(N6CCOCC6)c5)n4)cc3)n2)cn1` as the molecule, how does the Potency read?
**A.** 0.526 µM (active)

**Q.** `CC(C)c1cc(-c2n[nH]c(=O)n2-c2ccc3c(ccn3C)c2)c(O)cc1O` was tested. Which Potency did it give?
**A.** 0.132 µM (active)

**Q.** With `Cc1cn2c(-c3cn[nH]c3)cnc2c(Nc2ccc(C(=O)N3CCNCC3)cc2F)n1` as the molecule, how does the “activity change, negative = cytotoxicity” value read?
**A.** -3.98%

**Q.** With `COc1cc2c(NC3CCN(C(C)C)CC3)nc(C3CCCCC3)nc2cc1OCCCN1CCCC1` as the molecule, how does the “activity change, negative = cytotoxicity” value read?
**A.** -0.183%

**Q.** `Cc1cccc(C=NNc2cc(N3CCOCC3)nc(OCCc3ccccn3)n2)c1` was tested. Which “activity change, negative = cytotoxicity” value did it give?
**A.** -1.65%
